Only a selection was taken, and the strongest signals are over-represented in it overall.
Assays:
Assay in all cases: glycan array binding signal (z-score within array); higher = stronger binding
Details in all cases: glycan notation: IUPAC condensed, linker removed
[1] = target: Glc(a1-6)Glc(a1-6)Glc
Procedure, shortened: (§1)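 Glycan array data were curated from 3228 arrays in the Consortium for Functional Glycomics database and kept only where the protein sequence was available. Glycan names were converted to IUPAC-condensed notation, and columns mapping to the same glycan were averaged. The binding signal is a within-array Z-score, averaged across arrays of the same protein sequence at different concentrations or buffers and across linkers. Negative Z-scores can be read as non-binding.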

[2] = target: GlcNAc(b1-2)Gal(b1-3)GalNAc
Procedure, shortened: as §1

[3] = target: GlcNAc(b1-2)[GlcNAc(b1-4)]Man(a1-3)[GlcNAc(b1-2)Man(a1-6)]Man(b1-4)GlcNAc(b1-4)GlcNAc
Procedure, shortened: as §1

[4] = target: GlcNAc(b1-3)Gal(b1-4)GlcNAc(b1-3)Gal(b1-4)GlcNAc(b1-3)Gal(b1-4)GlcNAc(b1-3)Gal(b1-4)GlcNAc(b1-2)Man(a1-3)[GlcNAc(b1-3)Gal(b1-4)GlcNAc(b1-3)Gal(b1-4)GlcNAc(b1-3)Gal(b1-4)GlcNAc(b1-3)Gal(b1-4)GlcNAc(b1-2)Man(a1-6)]Man(b1-4)GlcNAc(b1-4)[Fuc(a1-6)]GlcNAc
Procedure, shortened: as §1

[5] = target: GlcNAc(b1-3)Gal(b1-4)GlcNAc(b1-3)Gal(b1-4)GlcNAc(b1-3)GalNAc
Procedure, shortened: as §1

[6] = target: GlcNAc(b1-3)[GlcNAc(b1-6)]GalNAc
Procedure, shortened: as §1

[7] = target: GlcNAc(b1-4)GlcNAc(b1-4)GlcNAc(b1-4)GlcNAc(b1-4)GlcNAc(b1-4)GlcNAc
Procedure, shortened: as §1

[8] = target: Kdn(a2-6)Gal(b1-4)GlcNAc
Procedure, shortened: as §1

[9] = target: Man(a1-2)Man(a1-2)Man(a1-3)Man
Procedure, shortened: as §1

[10] = target: Man(a1-2)Man(a1-3)[Man(a1-2)Man(a1-6)]Man
Procedure, shortened: as §1

[11] = target: Man(a1-3)[Man(a1-6)]Man(a1-6)[Man(a1-3)]Man(b1-4)GlcNAc(b1-4)GlcNAc
Procedure, shortened: as §1

[12] = target: MurNAc(b1-4)GlcNAc
Procedure, shortened: as §1

[13] = target: Neu5Ac(a2-3)Gal(b1-4)GlcNAc(b1-2)Man(a1-3)[GlcNAc(b1-4)][Neu5Ac(a2-3)Gal(b1-4)GlcNAc(b1-2)Man(a1-6)]Man(b1-4)GlcNAc(b1-4)GlcNAc
Procedure, shortened: as §1

[14] = target: Neu5Ac(a2-3)Gal(b1-4)GlcNAc(b1-3)Gal(b1-4)GlcNAc
Procedure, shortened: as §1

[15] = target: Neu5Ac(a2-3)Gal(b1-4)GlcNAc(b1-3)Gal(b1-4)GlcNAc(b1-3)[Neu5Ac(a2-3)Gal(b1-4)GlcNAc(b1-3)Gal(b1-4)GlcNAc(b1-6)]GalNAc
Procedure, shortened: as §1

[16] = target: Neu5Ac(a2-3)Gal(b1-4)GlcNAc(b1-3)[Neu5Ac(a2-3)Gal(b1-4)GlcNAc(b1-6)]GalNAc
Procedure, shortened: as §1

[17] = target: Neu5Ac(a2-3)Gal(b1-4)[Fuc(a1-3)]GlcNAc(b1-3)GalNAc
Procedure, shortened: as §1

[18] = target: Neu5Ac(a2-6)Gal(b1-4)GlcNAc(b1-2)Man(a1-3)Man(b1-4)GlcNAc(b1-4)GlcNAc
Procedure, shortened: as §1

[19] = target: Neu5Ac(a2-6)Gal(b1-4)GlcNAc(b1-2)Man(a1-3)[Gal(b1-4)GlcNAc(b1-2)Man(a1-6)]Man(b1-4)GlcNAc(b1-4)GlcNAc
Procedure, shortened: as §1

[20] = target: Neu5Ac(a2-6)Gal(b1-4)GlcNAc(b1-2)[Neu5Ac(a2-6)Gal(b1-4)GlcNAc(b1-4)]Man(a1-3)[GlcNAc(b1-4)][Neu5Ac(a2-6)Gal(b1-4)GlcNAc(b1-2)[Neu5Ac(a2-6)Gal(b1-4)GlcNAc(b1-6)]Man(a1-6)]Man(b1-4)GlcNAc(b1-4)GlcNAc
Procedure, shortened: as §1

[21] = target: Neu5Ac(a2-6)Gal(b1-4)GlcNAc(b1-2)[Neu5Ac(a2-6)Gal(b1-4)GlcNAc(b1-6)]Man(a1-6)[Neu5Ac(a2-6)Gal(b1-4)GlcNAc(b1-2)Man(a1-3)][GlcNAc(b1-4)]Man(b1-4)GlcNAc(b1-4)GlcNAc
Procedure, shortened: as §1

[22] = target: Neu5Ac(a2-6)Gal(b1-4)GlcNAc(b1-3)Gal(b1-4)GlcNAc
Procedure, shortened: as §1

[23] = target: Neu5Ac(a2-6)Gal(b1-4)GlcNAc(b1-3)Gal(b1-4)GlcNAc(b1-3)[Neu5Ac(a2-6)Gal(b1-4)GlcNAc(b1-3)Gal(b1-4)GlcNAc(b1-6)]GalNAc
Procedure, shortened: as §1

[24] = target: Neu5Ac(a2-6)Gal(b1-4)GlcNAc(b1-6)[Gal(b1-3)GlcNAc(b1-3)]Gal(b1-4)Glc
Procedure, shortened: as §1

[25] = target: Neu5Ac(a2-8)Neu5Ac(a2-8)Neu5Ac
Procedure, shortened: as §1

[26] = target: Neu5Gc(a2-8)Neu5Gc(a2-6)Gal(b1-4)GlcNAc
Procedure, shortened: as §1

B1: EfCBM33A (Enterococcus faecalis), Q838S1 (protein)
chain: MKKSLLTIVLAFSFVLGGAALAPTVSEAHGYVASPGSRAFFGSSAGGNLNTNVGRAQWEPQSIEAPKNTFITGKLASAGVSGFEPLDEQTATRWHKTNITTGPLDITWNLTAQHRTASWDYYITKNGWNPNQPLDIKNFDKIASIDGKQEVPNKVVKQTINIPTDRKGYHVIYAVWGIGDTVNAFYQAIDVNIQ
[1]
  glycan array binding signal (z-score): 0.821
[2]
  glycan array binding signal (z-score): -0.504
[3]
  glycan array binding signal (z-score): 0.123
[4]
  glycan array binding signal (z-score): 4.24
[5]
  glycan array binding signal (z-score): 0.242
[6]
  glycan array binding signal (z-score): -0.941
[7]
  glycan array binding signal (z-score): 0.083
[8]
  glycan array binding signal (z-score): 0.328
[9]
  glycan array binding signal (z-score): -0.162
[10]
  glycan array binding signal (z-score): 0.783
[11]
  glycan array binding signal (z-score): 0.455
[12]
  glycan array binding signal (z-score): 0.631
[13]
  glycan array binding signal (z-score): 0.122
[14]
  glycan array binding signal (z-score): -0.177
[15]
  glycan array binding signal (z-score): 7.32
[16]
  glycan array binding signal (z-score): 3.14
[17]
  glycan array binding signal (z-score): 2.79
[18]
  glycan array binding signal (z-score): 2.04
[19]
  glycan array binding signal (z-score): 0.519
[20]
  glycan array binding signal (z-score): 2.16
[21]
  glycan array binding signal (z-score): 0.103
[22]
  glycan array binding signal (z-score): 2.76
[23]
  glycan array binding signal (z-score): 0.687
[24]
  glycan array binding signal (z-score): -0.451
[25]
  glycan array binding signal (z-score): 0.016
[26]
  glycan array binding signal (z-score): -0.736
